Assay results from PubChem BioAssay AID1159580 (chemical genetic matrix, 2015).
Out of some 5,500 compounds screened, about 2,000 (36%) were called active. Roughly 18% stayed inconclusive and do not appear here. Cut-off read from the data, not from the text of the source: active = normalized growth mostly below about 0.91 (no sharp cut-off); inconclusive = no clear call, values can overlap the other calls; inactive = mostly above about 0.92. Some of the results follow.

Assay: chemical genetic growth profiling, strain panel (AID 1159580);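 note: tested at 20 µM; growth read once vehicle control cultures reached saturation at 30 °C; 1 = growth at the plate median or of vehicle wells; lower values mean less growth of the strain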
Conditions: growth OD
[1] = S. cerevisiae deletion strains, locus YAL013W, strain DEP1, stronger effect = lower value
[2] = S. cerevisiae deletion strains, locus YBR229C, strain ROT2, stronger effect = lower value
[3] = S. cerevisiae deletion strains, locus YCL061C, strain MRC1, stronger effect = lower value
[4] = S. cerevisiae deletion strains, locus YDL101C, strain DUN1, stronger effect = lower value
[5] = S. cerevisiae deletion strains, locus YDL134C, strain PPH21, stronger effect = lower value
[6] = S. cerevisiae deletion strains, locus YDR150W, strain NUM1, stronger effect = lower value
[7] = S. cerevisiae deletion strains, locus YEL061C, strain CIN8, stronger effect = lower value
[8] = S. cerevisiae deletion strains, locus YGR078C, strain PAC10, stronger effect = lower value
[9] = S. cerevisiae deletion strains, locus YHR030C, strain SLT2, stronger effect = lower value
[10] = S. cerevisiae deletion strains, locus YHR087W, strain rtc3, stronger effect = lower value
[11] = S. cerevisiae deletion strains, locus YJR043C, strain POL32, stronger effect = lower value
[12] = S. cerevisiae deletion strains, locus YJR075W, strain HOC1, stronger effect = lower value
[13] = S. cerevisiae deletion strains, locus YKL190W, strain CNB1, stronger effect = lower value
[14] = S. cerevisiae deletion strains, locus YLR039C, strain RIC1, stronger effect = lower value
[15] = S. cerevisiae deletion strains, locus YLR058C, strain SHM2 (second series), stronger effect = lower value
[16] = S. cerevisiae deletion strains, locus YLR085C, strain ARP6, stronger effect = lower value
[17] = S. cerevisiae deletion strains, locus YLR262C, strain YPT6, stronger effect = lower value
[18] = S. cerevisiae deletion strains, locus YML094W, strain GIM5, stronger effect = lower value
[19] = S. cerevisiae deletion strains, locus YMR219W, strain ESC1, stronger effect = lower value
[20] = S. cerevisiae deletion strains, locus YMR263W, strain SAP30, stronger effect = lower value
[21] = S. cerevisiae deletion strains, locus YMR307W, strain GAS1, stronger effect = lower value
[22] = S. cerevisiae deletion strains, locus YNL153C, strain GIM3, stronger effect = lower value
[23] = S. cerevisiae deletion strains, locus YNL298W, strain CLA4 (second series), stronger effect = lower value
[24] = S. cerevisiae deletion strains, locus YNL322C, strain KRE1, stronger effect = lower value
[25] = S. cerevisiae deletion strains, locus YNR030W, strain Alg12, stronger effect = lower value
[26] = S. cerevisiae deletion strains, locus YOL006C, strain TOP1, stronger effect = lower value
[27] = S. cerevisiae deletion strains, locus YPL055C, strain LGE1, stronger effect = lower value
[28] = S. cerevisiae deletion strains, locus YPL241C, strain CIN2, stronger effect = lower value
[29] = S. cerevisiae deletion strains, locus YPR135W, strain CTF4, stronger effect = lower value
[30] = S. cerevisiae deletion strains, locus YGR229C, strain SMI1, stronger effect = lower value
[31] = S. cerevisiae strains, strain wild type, stronger effect = lower value

Measured: normalized growth

O=C(NC1CCCCC1)N1CCN(c2ncccc2C(F)(F)F)CC1
inactive: [1] 1.01 | [2] 0.994 | [3] 0.984 | [4] 0.998 | [5] 0.982 | [6] 0.978 | [7] 0.998 | [8] 1 | [9] 0.994 | [10] 1.01 | [11] 0.979 | [12] 0.99 | [13] 0.989 | [14] 1.01 | [15] 0.987 | [16] 0.996 | [17] 0.993 | [18] 1.01 | [19] 0.991 | [20] 0.988 | [21] 0.851 | S. cerevisiae deletion strains, locus YNL128W, strain TEP1, stronger effect = lower value 0.986 | [22] 0.988 | [23] 0.986 | [24] 1 | [25] 1 | [26] 0.966 | [27] 1.01 | [28] 0.985 | [29] 1.01

COc1ccccc1N1CCN(C(=O)c2cccs2)CC1
inactive: [1] 0.998 | [2] 1.01 | [4] 0.991 | [5] 0.959 | [6] 1.04 | [7] 1.01 | [8] 1 | [30] 0.993 | [9] 0.963 | [10] 0.985 | [11] 1.01 | [12] 1.03 | [13] 0.99 | [14] 1.01 | [15] 0.984 | [16] 0.889 | [17] 1.13 | [18] 0.972 | [19] 0.988 | [20] 1.02 | [21] 0.849 | [22] 1.04 | [23] 0.981 | [24] 0.993 | [25] 0.957 | [27] 0.99 | [28] 0.957 | [29] 1.1 | [31] 0.993

COc1ccccc1N1CCN(C(=O)C(C)c2ccc(CC(C)C)cc2)CC1 (centres undefined)
active: [9] 0.802 | S. cerevisiae deletion strains, locus YLR113W, strain HOG1, stronger effect = lower value 0.829
inactive: S. cerevisiae deletion strains, locus YAR019C, strain CDC15, stronger effect = lower value 0.978 | S. cerevisiae deletion strains, locus YBL105C, strain PKC1, stronger effect = lower value 0.983 | S. cerevisiae deletion strains, locus YBR135W, strain CKS1, stronger effect = lower value 0.978 | S. cerevisiae deletion strains, locus YBR136W, strain MEC1, stronger effect = lower value 0.984 | S. cerevisiae deletion strains, locus YBR160W, strain CDC28, stronger effect = lower value 0.975 | S. cerevisiae deletion strains, locus YDL017W, strain CDC7, stronger effect = lower value 0.981 | S. cerevisiae deletion strains, locus YDL028C, strain MPS1, stronger effect = lower value 0.97 | [4] 0.974 | S. cerevisiae deletion strains, locus YDL108W, strain KIN28, stronger effect = lower value 0.968 | S. cerevisiae deletion strains, locus YDL132W, strain cdc53, stronger effect = lower value 0.988 | S. cerevisiae deletion strains, locus YDL214C, strain PRR2, stronger effect = lower value 0.932 | S. cerevisiae deletion strains, locus YDR052C, strain DBF4, stronger effect = lower value 0.99 | S. cerevisiae deletion strains, locus YDR054C, strain cdc34, stronger effect = lower value 0.975 | S. cerevisiae deletion strains, locus YDR226W, strain ADK1, stronger effect = lower value 0.966 | S. cerevisiae deletion strains, locus YDR477W, strain SNF1, stronger effect = lower value 0.921 | S. cerevisiae deletion strains, locus YER123W, strain YCK3, stronger effect = lower value 0.923 | S. cerevisiae deletion strains, locus YER133W, strain GLC7, stronger effect = lower value 0.954 | S. cerevisiae deletion strains, locus YFL009W, strain cdc4, stronger effect = lower value 0.967 | S. cerevisiae deletion strains, locus YFL029C, strain CAK1, stronger effect = lower value 0.977 | S. cerevisiae deletion strains, locus YFR003C, strain YPI1, stronger effect = lower value 0.983 | S. cerevisiae deletion strains, locus YFR019W, strain FAB1, stronger effect = lower value 0.947 | S. cerevisiae deletion strains, locus YFR028C, strain CDC14, stronger effect = lower value 0.986 | S. cerevisiae deletion strains, locus YGR040W, strain KSS1, stronger effect = lower value 0.936 | S. cerevisiae deletion strains, locus YGR052W, strain FMP48, stronger effect = lower value 0.944 | S. cerevisiae deletion strains, locus YGR092W, strain DBF2, stronger effect = lower value 0.938 | S. cerevisiae deletion strains, locus YHR079C, strain IRE1, stronger effect = lower value 0.93 | S. cerevisiae deletion strains, locus YHR082C, strain KSP1, stronger effect = lower value 0.939 | S. cerevisiae deletion strains, locus YHR205W, strain SCH9, stronger effect = lower value 0.861 | S. cerevisiae deletion strains, locus YIL147C, strain SLN1, stronger effect = lower value 0.981 | S. cerevisiae deletion strains, locus YJL095W, strain BCK1, stronger effect = lower value 0.91 | S. cerevisiae deletion strains, locus YJL128C, strain PBS2, stronger effect = lower value 0.977 | S. cerevisiae deletion strains, locus YJL157C, strain FAR1, stronger effect = lower value 0.968 | S. cerevisiae deletion strains, locus YJR016C, strain ILV3, stronger effect = lower value 0.983 | S. cerevisiae deletion strains, locus YJR066W, strain TOR1 (second series), stronger effect = lower value 0.946 | S. cerevisiae deletion strains, locus YJR066W, strain TOR1, stronger effect = lower value 0.873 | S. cerevisiae deletion strains, locus YKL048C, strain ELM1, stronger effect = lower value 0.978 | S. cerevisiae deletion strains, locus YKL067W, strain YNK1, stronger effect = lower value 0.933 | S. cerevisiae deletion strains, locus YKL101W, strain HSL1, stronger effect = lower value 0.926 | S. cerevisiae deletion strains, locus YKL193C, strain SDS22, stronger effect = lower value 0.976 | S. cerevisiae deletion strains, locus YKL203C, strain TOR2, stronger effect = lower value 1.01 | S. cerevisiae deletion strains, locus YLR133W, strain CKI1, stronger effect = lower value 0.943 | S. cerevisiae deletion strains, locus YLR403W, strain SFP1, stronger effect = lower value 0.95 | S. cerevisiae deletion strains, locus YML070W, strain DAK1, stronger effect = lower value 0.933 | S. cerevisiae deletion strains, locus YMR001C, strain CDC5, stronger effect = lower value 0.972 | S. cerevisiae deletion strains, locus YMR205C, strain PFK2 (second series), stronger effect = lower value 0.945 | S. cerevisiae deletion strains, locus YMR277W, strain FCP1, stronger effect = lower value 0.966 | S. cerevisiae deletion strains, locus YNL006W, strain LST8, stronger effect = lower value 0.964 | S. cerevisiae deletion strains, locus YNL020C, strain ARK1, stronger effect = lower value 0.942 | S. cerevisiae deletion strains, locus YNL161W, strain CBK1, stronger effect = lower value 0.981 | S. cerevisiae deletion strains, locus YNL183C, strain NPR1, stronger effect = lower value 0.963 | S. cerevisiae deletion strains, locus YNL207W, strain RIO2, stronger effect = lower value 0.983 | S. cerevisiae deletion strains, locus YNL222W, strain SSU72, stronger effect = lower value 0.969 | S. cerevisiae deletion strains, locus YNL307C, strain MCK1 (second series), stronger effect = lower value 0.924 | S. cerevisiae deletion strains, locus YOL078W, strain AVO1, stronger effect = lower value 0.977 | S. cerevisiae deletion strains, locus YOL136C, strain PFK27, stronger effect = lower value 0.909 | S. cerevisiae deletion strains, locus YOR061W, strain CKA2, stronger effect = lower value 0.937 | S. cerevisiae deletion strains, locus YOR119C, strain RIO1, stronger effect = lower value 0.951 | S. cerevisiae deletion strains, locus YOR231W, strain MKK1, stronger effect = lower value 0.904 | S. cerevisiae deletion strains, locus YOR329C, strain SCD5, stronger effect = lower value 0.98 | S. cerevisiae deletion strains, locus YPL031C, strain PHO85, stronger effect = lower value 0.93 | S. cerevisiae deletion strains, locus YPL153C, strain RAD53, stronger effect = lower value 0.919 | S. cerevisiae deletion strains, locus YPL204W, strain HRR25, stronger effect = lower value 0.915 | S. cerevisiae deletion strains, locus YPL209C, strain IPL1, stronger effect = lower value 0.981 | S. cerevisiae deletion strains, locus YPL256C, strain CLN2, stronger effect = lower value 0.877 | S. cerevisiae deletion strains, locus YPR025C, strain CCL1, stronger effect = lower value 0.983 | S. cerevisiae deletion strains, locus YPR106W, strain ISR1, stronger effect = lower value 0.961 | S. cerevisiae deletion strains, locus YPR111W, strain DBF20, stronger effect = lower value 0.95 | S. cerevisiae deletion strains, strain NNK1, stronger effect = lower value 0.965 | S. cerevisiae deletion strains, strain TSCII, stronger effect = lower value 0.965

COc1ccccc1N1CCN(C(=O)Nc2cc(Cl)cc(Cl)c2)CC1
inactive: [1] 0.934 | [2] 0.988 | [3] 0.927 | [4] 0.967 | [6] 0.854 | [7] 0.914 | [8] 0.965 | [10] 0.97 | [11] 0.971 | [12] 0.986 | [14] 1.09 | [15] 1 | [17] 1.05 | [19] 1 | [20] 0.937 | [22] 0.975 | [24] 0.984 | [26] 0.857 | [29] 0.667 | [31] 0.922
active: [9] 0.434 | [16] 0.511 | [18] 0.823 | [23] 0.715 | [25] 0.877 | [27] 0.761 | [28] 0.716

COc1ccccc1N1CCN(CCN(C(=O)c2ccc(I)cc2)c2ccccn2)CC1
inactive: S. cerevisiae deletion strains, locus YAL040C, strain CLN3, stronger effect = lower value 0.976 | S. cerevisiae deletion strains, locus YCL061C, strain MRC1 (second series), stronger effect = lower value 0.988 | S. cerevisiae deletion strains, locus YDR363W, strain ESC2, stronger effect = lower value 0.943 | S. cerevisiae deletion strains, locus YER002W, strain NOP16, stronger effect = lower value 1.01 | [30] 0.984 | S. cerevisiae deletion strains, locus YNL175C, strain NOP13, stronger effect = lower value 0.983 | S. cerevisiae deletion strains, locus YNL197C, strain WHI3, stronger effect = lower value 0.996 | S. cerevisiae deletion strains, locus YNL224C, strain SQS1, stronger effect = lower value 0.987 | [24] 0.977 | S. cerevisiae deletion strains, locus YOR083W, strain WHI5 (second series), stronger effect = lower value 0.997 | [27] 0.964 | [28] 0.995
